The list is not random: actives were taken first. Their share in the collection is about 4.7%.
D1 antag: blocks dopamine activation of the human D1 receptor. P21728. HEK293 TREx D1 cells, calcium flux, dopamine EC80; hits give low values. activity change, negative = inhibition, % at 10 µM. hit rate 3.2% among 360,000. AID 504652; in the data active means activity change below about -30%; further: on the % scale 0 is the no-effect control and ±100 the full control effect
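Compound effects on dopamine-evoked calcium signalling were measured in tetracycline-induced HEK293 Trex D1 cells. Dopamine at EC80 followed a 180 s compound pre-read, and fluorescence was tracked kinetically for 180 s more.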
D1 ag: activates the human D1 dopamine receptor; hit rate 1% among 360,000; activation, % at 2 µM; P21728; HEK293 T-REx D1 cells, calcium flux, agonist mode; further: 0% is about no effect
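Tetracycline-induced HEK293 TREx D1 cells, force-coupled to calcium signalling, were dye-loaded with a no-wash calcium kit. Compound was pin-added after a 10 s baseline. Fluorescence was read kinetically at 1 cycle/s for 180 s, with calcium rises flagged as agonism.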
TRHR agonist: activates the human TRH receptor. P34981. TRHR cells, calcium flux fluo-8, FDSS agonist mode. activation, % at 2 µM. hit rate 0.18% among 360,000; further: 0% is about no effect
Target sequence (P34981 whole entry, looked up): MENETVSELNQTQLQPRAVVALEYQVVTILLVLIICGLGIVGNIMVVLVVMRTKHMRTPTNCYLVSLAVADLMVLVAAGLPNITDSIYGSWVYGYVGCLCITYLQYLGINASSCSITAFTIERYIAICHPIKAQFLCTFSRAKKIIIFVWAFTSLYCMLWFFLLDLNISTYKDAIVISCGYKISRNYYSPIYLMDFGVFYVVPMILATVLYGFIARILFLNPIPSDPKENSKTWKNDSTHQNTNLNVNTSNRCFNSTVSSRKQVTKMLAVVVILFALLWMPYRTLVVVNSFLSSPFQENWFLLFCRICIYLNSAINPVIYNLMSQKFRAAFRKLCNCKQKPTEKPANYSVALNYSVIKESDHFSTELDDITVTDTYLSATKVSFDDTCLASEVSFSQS
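Steps: seed TRHR cells overnight; add fluo-8 no-wash Ca dye, RT 30 min–1.5 h; record 10 s baseline; pin-transfer compounds; monitor fluorescence 1 cycle/s for the agonist window. Calcium increases flag candidate agonists.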
TRHR enhancer: TRH receptor (human) allosteric enhancement; TRHR cells, fluo-8 calcium fluorescence, EC20 TRH enhancement; enhancement, % at 2 µM; AID 493056; P34981; hit rate 0.66% among 360,000; in the data active means enhancement above about 30%; further: 0% is about no effect
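TRHR-expressing cells loaded with fluo-8 calcium dye were read kinetically (ex 480/em 530) during compound addition, then stimulated with an EC20 of TRH (10 nM final). Enhancement of the Gq-mediated intracellular calcium response was scored.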
D1 potentiator: human D1 dopamine receptor positive modulation | P21728 | HEK293 TREx D1 cells, calcium flux, dopamine EC20 potentiation | potentiation, % at 10 µM | hit rate 0.036% among 360,000 | AID 504651; in the data active means potentiation above about 30%; further: 0% is about no effect
* = called active by the depositor; x = no result shown. Unless noted, no stated cut-off is given here; in the data, active means activation above about 30%; inactive means the rest.

SMILES | D1 antag | D1 ag | TRHR agonist | TRHR enhancer | D1 potentiator
COc1ccc(CCN2CC(C(=O)Nc3ccc4c(c3)OCO4)CC2=O)cc1OC (stereo unspecified) | -4 | 3 | 0 | -11 | 0
Cc1nc(NC(=O)c2cccc(Cl)c2)sc1C(=O)N1CCCCC1 | 20 | 3 | 0 | 11 | -2
COc1ccc(N2CCN(C(CNC(=O)CC(C)C)c3ccc4c(c3)OCO4)CC2)cc1 (stereo unspecified) | 7 | 0 | 0 | 3 | 1
N/C(=N\OC(=O)c1cccnc1)c1ccc(Cl)cc1Cl | -33* | 2 | 1 | -2 | 1
CC(C)N(C(=O)NC(=O)Nc1ccc(S(=O)(=O)N2CCCC2)cc1)S(C)(=O)=O | -8 | -3 | 0 | -4 | 0
CC(/C=N/NC(=O)c1ccccc1F)=C\c1ccccc1 | -35* | -1 | -1 | -3 | -12
COc1cccc(CN2CCN(Cc3cccc(Oc4ccccc4)c3)CC2)c1OC | -9 | 4 | 0 | 31* | 0
COc1ccc(-c2c(C)c3ccc(O)c(CN4CCCCC4)c3oc2=O)cc1OC | 0 | 0 | 0 | -1 | -1
COc1ccc(OC)c(N=c2oc3cc(O)ccc3cc2C(N)=O)c1 | -36* | 0 | -1 | 18 | -12
COc1cccc(Cn2nnc(C(=O)NCc3ccc(F)cc3)c2N)c1 | -50* | 1 | 0 | 4 | -6
O=c1oc2c3c4c(cc2c(C(F)(F)F)c1CCN1CCOCC1)CCCN4CCC3 | 17 | 178* | 95* | 4 | -1
O=C1NC(=Nc2ccccc2)/C(=C/c2ccco2)S1 | -37* | 6 | 1 | -4 | -11
Nc1c(C(=O)CSc2nnnn2-c2ccc(O)cc2)c(=O)[nH]c(=O)n1C1CC1 | 20 | 5 | 0 | 9 | 1
Cc1ccc(C)c(Cn2nnc(C(=O)NCc3ccccc3)c2N)c1 | -6 | 41* | 0 | 21 | -1
CCOC(=O)c1noc2ncn(CC(=O)Nc3ccc(F)cc3Cl)c(=O)c12 | 1 | 6 | 0 | 3 | 0
Cn1nnnc1SCCCNCc1ccccc1OCc1ccccc1F | -16 | 16 | 1 | -5 | -2
O=C(Nc1cccc([N+](=O)[O-])c1)Nc1cccc([N+](=O)[O-])c1 | -45* | 37* | 0 | -14 | -9
COc1ccc(CCNc2ncnc3onc(C)c23)c(OC)c1 | -45* | 24 | -1 | -1 | -7
COc1ccc(NS(=O)(=O)c2ccc(N3CCCC3)c(NC(=S)Nc3cccc(C)c3C)c2)cc1 | 5 | 3 | 0 | -9 | -9
CCc1ccc(NC(=O)CSc2ccnc(=O)[nH]2)cc1 | x | 4 | 0 | 3 | 3
C(=C\c1nccc2c1[nH]c1ccccc12)/c1ccccc1 | -37* | 0 | 0 | 20 | 7
CN(C(=O)CSc1nc2ccccc2n1CC(=O)N(C)C1CCCCC1)c1ccc(F)cc1 | 15 | 1 | -1 | -4 | 2
Cc1ccc(Cn2c(=O)c3cccnc3n(Cc3ccc(C)cc3)c2=O)cc1 | -30* | 0 | 0 | 10 | -7
Cn1c(=O)c2c(nc(SCC(=O)Nc3ccc(F)cc3F)n2Cc2ccccc2)n(C)c1=O | 9 | -1 | -2 | 1 | 3
N#CCC(N)=C(C#N)C#N | 9 | 80* | 38* | -8 | 8
SMILES | D1 antag | D1 ag | TRHR agonist | TRHR enhancer | D1 potentiator
Cc1ccc(NC(=O)CSc2nc(=O)n(CCN3CCOCC3)c3c2CCC3)cc1Cl | x | -3 | -1 | -4 | -1
CC/C(=N/Nc1ccccc1)c1cnnc(-c2ccccc2)n1 | -12 | -3 | -1 | 1 | -4
COc1ccc(OC)c(CCNC(=O)Cn2sc3nc(C)cc(C)c3c2=O)c1 | -48* | 3 | -1 | 8 | -10
COc1cccc(CNC(=O)Cc2ccc(NC(=O)N3CCSc4ncccc43)cc2)c1OC | -7 | 1 | 0 | 1 | -2
CCCCc1ccc(S(=O)(=O)NCCc2ccncc2)cc1 | -45* | 9 | -1 | -8 | -5
Cc1ccc2sc(N(Cc3cccnc3)C(=O)CCS(=O)(=O)c3ccccc3)nc2c1C | x | 31* | -1 | 7 | -2
CCCCOc1ccc(CSc2nc(C)[nH]c2[N+](=O)[O-])cc1[N+](=O)[O-] | -31* | 12 | 0 | 1 | -7
